Results from PubChem BioAssay (NCATS).
Inconclusive results are not listed. Active and inactive are the calls of the source. The call rests on the fitted dose curve; in most records, active means well fitted cell-killing curve with a large enough effect; inconclusive means small, poorly fitted or top-dose-only effect, or effect the other way; inactive means no such curve, though single readings can be large or run the other way.

Assays:
[1] = Quantitative High-Throughput drug screen in 47 multiple myeloma cell lines against the NCATS MIPE library collection: OCIMY1_PLB cell viability assay (AID 1918979); further: nearly all actives have a fitted effect of over 35% in size; on viability: series mostly up to about 46 µM
Summary of the method: (§1)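 qHTS format: cells plated (500/well), pin-dosed with MIPE 4.0 compounds, kept 48 h at 37 °C. Readout was CellTiter-Glo luminescence, median RLU.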

[2] = Quantitative High-Throughput drug screen in 47 multiple myeloma cell lines against the NCATS MIPE library collection: MM1S_ATCC cell viability assay (AID 1918980); further: nearly all actives have a fitted effect of over 45% in size
Summary of the method: as §1

[3] = Quantitative High-Throughput drug screen in 47 multiple myeloma cell lines against the NCATS MIPE library collection: LP1_DSMZ cell viability assay (AID 1918982); further: nearly all actives have a fitted effect of over 35% in size
Summary of the method: as §1

[4] = Quantitative High-Throughput drug screen in 47 multiple myeloma cell lines against the NCATS MIPE library collection: KMS28PE_JCRB cell viability assay (AID 1918983); further: nearly all actives have a fitted effect of over 35% in size
Summary of the method: as §1

[5] = Quantitative High-Throughput drug screen in 47 multiple myeloma cell lines against the NCATS MIPE library collection: L363_DSMZ cell viability assay (AID 1918984); further: nearly all actives have a fitted effect of over 40% in size
Summary of the method: as §1

[6] = Quantitative High-Throughput drug screen in 47 multiple myeloma cell lines against the NCATS MIPE library collection: OPM1_PLB cell viability assay (AID 1918989); further: nearly all actives have a fitted effect of over 40% in size
Summary of the method: as §1

[7] = Quantitative High-Throughput drug screen in 47 multiple myeloma cell lines against the NCATS MIPE library collection: SKMM1_PLB cell viability assay (AID 1919863); settings: SKMM1 myeloma viability, CellTiter-Glo ATP, 48 h; viability: active compounds read low; further: nearly all actives have a fitted effect of over 35% in size; on viability: series mostly up to about 46 µM
Summary of the method: as §1

[8] = Quantitative High-Throughput drug screen in 47 multiple myeloma cell lines against the NCATS MIPE library collection: XG6_PLB cell viability assay (AID 1919865); further: nearly all actives have a fitted effect of over 40% in size
Summary of the method: as §1

[9] = Quantitative High-Throughput drug screen in 47 multiple myeloma cell lines against the NCATS MIPE library collection: XG1_PLB cell viability assay (AID 1919866); further: nearly all actives have a fitted effect of over 35% in size
Summary of the method: as §1

[10] = Quantitative High-Throughput drug screen in 47 multiple myeloma cell lines against the NCATS MIPE library collection: VP6_DJ cell viability assay (AID 1919867); further: nearly all actives have a fitted effect of over 40% in size
Summary of the method: as §1

[11] = Quantitative High-Throughput drug screen in 47 multiple myeloma cell lines against the NCATS MIPE library collection: UTMC2_PLB cell viability assay (AID 1919868); further: nearly all actives have a fitted effect of over 55% in size
Summary of the method: as §1

[12] = Quantitative High-Throughput drug screen in 47 multiple myeloma cell lines against the NCATS MIPE library collection: PE2_PLB cell viability assay (AID 1919869); further: nearly all actives have a fitted effect of over 35% in size
Summary of the method: as §1

[13] = Quantitative High-Throughput drug screen in 47 multiple myeloma cell lines against the NCATS MIPE library collection: PCM6_Riken cell viability assay (AID 1919870); further: nearly all actives have a fitted effect of over 30% in size
Summary of the method: as §1

[14] = Quantitative High-Throughput drug screen in 47 multiple myeloma cell lines against the NCATS MIPE library collection: RPMI8226_ATCC cell viability assay (AID 1919871); further: nearly all actives have a fitted effect of over 30% in size
Summary of the method: as §1

[15] = Quantitative High-Throughput drug screen in 47 multiple myeloma cell lines against the NCATS MIPE library collection: MM1R_ATCC cell viability assay (AID 1918981); further: nearly all actives have a fitted effect of over 35% in size
Summary of the method: as §1

[16] = Quantitative High-Throughput drug screen in 47 multiple myeloma cell lines against the NCATS MIPE library collection: KMS34_JCRB cell viability assay (AID 1918985); further: nearly all actives have a fitted effect of over 40% in size
Summary of the method: as §1

[17] = Quantitative High-Throughput drug screen in 47 multiple myeloma cell lines against the NCATS MIPE library collection: OPM2_DSMZ cell viability assay (AID 1919872); further: nearly all actives have a fitted effect of over 30% in size
Summary of the method: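 CellTiter-Glo luminescence (ATP) after 48 h compound exposure, 37C/5% CO2; 500 cells/well; MIPE 4.0 approved/investigational drugs pinned in; DMSO = 100%, media only = 0% viability.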

[18] = Quantitative High-Throughput drug screen in 47 multiple myeloma cell lines against the NCATS MIPE library collection: OCIMY7_PLB cell viability assay (AID 1918987); further: nearly all actives have a fitted effect of over 65% in size
Summary of the method: as §1

[19] = Quantitative High-Throughput drug screen in 47 multiple myeloma cell lines against the NCATS MIPE library collection: U266_ATCC cell viability assay (AID 1919864); further: nearly all actives have a fitted effect of over 35% in size
Summary of the method: as §1

[20] = Quantitative High-Throughput drug screen in 47 multiple myeloma cell lines against the NCATS MIPE library collection: OCIMY5_PLB cell viability assay (AID 1918988); further: nearly all actives have a fitted effect of over 65% in size
Summary of the method: as §1
Potency means the concentration at half of the fitted maximal effect.

CN1CCC(=C2c3ccccc3CC(=O)c3sccc32)CC1
inactive: Potency [1] | Potency [3] | Potency [4] | viability [7] 102% | Potency [14]
active: Potency [2] 16.6 µM | Potency [5] 23.5 µM | Potency [6] 23.5 µM | Potency [8] 5.9 µM | Potency [9] 8.33 µM | Potency [10] 9.35 µM | Potency [11] 10.5 µM | Potency [12] 11.8 µM | Potency [13] 14.8 µM

CC(C)(C)C(=O)Oc1ccc(S(=O)(=O)Nc2ccccc2C(=O)NCC(=O)O)cc1
inactive: Potency [1] | Potency [15] | Potency [3] | Potency [4] | Potency [16] | Potency [6] | viability [7] 142% | Potency [14] | Potency [17]

O=C(c1ccc(F)cc1)C1CCN(CCn2c(=O)[nH]c3ccccc3c2=O)CC1
active: Potency [19] 4.69 µM | Potency [14] 5.26 µM
inactive: Potency [1] | Potency [15] | Potency [3] | Potency [4] | Potency [16] | Potency [18] | Potency [6] | Potency [8] | Potency [11] | Potency [12] | Potency [17]

O=C1N(c2ccccc2)c2ccccc2C1(Cc1ccncc1)Cc1ccncc1
active: Potency [15] 26.4 µM | Potency [20] 37.2 µM | Potency [9] 18.7 µM | Potency [10] 20.9 µM | Potency [12] 20.9 µM
inactive: Potency [1] | Potency [3] | Potency [4] | Potency [16] | Potency [6] | viability [7] 122% | Potency [19] | Potency [14] | Potency [17]

CC12CC3CC(C)(C1)CC(N)(C3)C2
active: Potency [2] 18.7 µM | Potency [18] 23.5 µM | Potency [8] 20.9 µM | Potency [9] 23.5 µM | Potency [10] 18.7 µM | Potency [13] 20.9 µM
inactive: Potency [1] | Potency [3] | Potency [4] | viability [7] 125% | Potency [17]

Nc1nnc(-c2cccc(Cl)c2Cl)c(N)n1
active: Potency [2] 11.8 µM | Potency [18] 33.2 µM | Potency [6] 23.5 µM | Potency [8] 9.35 µM | Potency [9] 16.6 µM
inactive: Potency [1] | Potency [3] | Potency [20] | Potency [11] | Potency [14] | Potency [17]

Clc1ccc2c(c1)C(N1CCNCC1)=Nc1ccccc1O2
inactive: Potency [1] | Potency [8] | Potency [9] | Potency [17]
active: Potency [2] 7.43 µM | Potency [4] 18.7 µM | Potency [16] 18.7 µM | Potency [6] 20.9 µM

Clc1ccc2nsnc2c1NC1=NCCN1
inactive: Potency [1] | Potency [15] | Potency [3] | Potency [4] | Potency [18] | Potency [6] | Potency [8] | Potency [9] | Potency [10] | Potency [11] | Potency [13] | Potency [17]

NC(CO)C(=O)NNCc1ccc(O)c(O)c1O (stereo unspecified)
active: Potency [1] 26.4 µM | Potency [15] 11.8 µM | Potency [3] 20.9 µM | Potency [16] 26.4 µM | Potency [7] 11.8 µM | Potency [17] 18.7 µM
inactive: Potency [5] | Potency [6] | Potency [8] | Potency [9] | Potency [13]

CC(=O)OCC(CCn1cnc2cnc(N)nc21)COC(C)=O
active: Potency [6] 0.0012 µM
inactive: Potency [1] | Potency [15] | Potency [3] | Potency [4] | Potency [16] | Potency [8] | Potency [9] | Potency [10] | Potency [11] | Potency [12] | Potency [13] | Potency [14] | Potency [17]

CN(CCOc1ccc(NS(C)(=O)=O)cc1)CCc1ccc(NS(C)(=O)=O)cc1
inactive: Potency [1] | Potency [15] | Potency [3] | Potency [4] | Potency [5] | Potency [16] | Potency [18] | Potency [6] | viability [7] 109% | Potency [19] | Potency [9] | Potency [12] | Potency [13] | Potency [14] | Potency [17]
active: Potency [8] 13.2 µM

Clc1ccc(C(c2ccccc2Cl)C(Cl)Cl)cc1 (stereo unspecified)
active: Potency [1] 26.4 µM | Potency [15] 14.8 µM | Potency [4] 23.5 µM | Potency [18] 18.7 µM | Potency [6] 20.9 µM | Potency [7] 20.9 µM | Potency [19] 20.9 µM | Potency [10] 6.62 µM | Potency [13] 18.7 µM | Potency [14] 23.5 µM
inactive: Potency [12]

COc1ccccc1OCCNCC(O)COc1cccc2[nH]c3ccccc3c12 (stereo unspecified)
inactive: Potency [1] | Potency [12] | Potency [17]
active: Potency [15] 26.4 µM | Potency [9] 18.7 µM | Potency [13] 16.6 µM

COc1ccccc1N1CCN(CC(O)COc2cccc3ccccc23)CC1 (stereo unspecified)
inactive: Potency [1] | Potency [3] | Potency [16] | viability [7] 119% | Potency [19] | Potency [9] | Potency [10] | Potency [12]
active: Potency [4] 13.2 µM | Potency [6] 14.8 µM | Potency [14] 26.4 µM

Cc1cc(C(C)(C)C)c(O)c(C)c1CC1=NCCN1
inactive: Potency [1] | Potency [15] | Potency [3] | Potency [4] | Potency [6] | Potency [19] | Potency [8] | Potency [9] | Potency [10] | Potency [12] | Potency [13] | Potency [17]

CN1C(C(=O)Nc2ccccn2)=C(O)c2ccccc2S1(=O)=O
inactive: Potency [1] | Potency [3] | Potency [4] | Potency [16] | viability [7] 103% | Potency [19] | Potency [8] | Potency [9] | Potency [10] | Potency [12] | Potency [13] | Potency [14] | Potency [17]
